# Experimental data published in PubChem BioAssay (NCATS).
# Records with an inconclusive call do not appear. A number with no mark means an inactive call. Calls of active or inactive are those of the source. Calls follow the shape of the dose curve; as a rule, active = well fitted cell-killing curve with a large enough effect; inconclusive = small, poorly fitted or top-dose-only effect, or effect the other way; inactive = no such curve, though single readings can be large or run the other way.
# Assay: Quantitative highthroughput screen to assess conditional lethalithy of SEM cells grown in RPMI1640 with unreated serum (RPMI+s) (AID 1963883); also: nearly all actives have a fitted effect of over 35% in size
# Settings: SEM B-ALL cells, CellTiter-Glo viability, 48 h; series mostly up to 45.8 µM; viability: at the top concentration
# Source text: Assay Provider: Jason Cantor Ph.D.
# Department of Biochemistry
# University of Wisconsin-Madison, Madison, WI, USA
# Chemical screening studies have identified drug sensitivities across hundreds of cancer cell lines but most putative therapeutics fail to translate. Discovery and development of drug candidates in models that more accurately reflect nutrient levels in human blood is a major challenge. Here we performed high-throughput screens in conventional versus Human Plasma-Like Medium (HPLM) to identify compounds that were "missed" when screening using the artificial culture condition. Sets of conditional anticancer compounds spanned phases of clinical development and included non-oncology drugs were assessed. […] We also traced conditional phenotypes for several chemotherapeutics to availability of HPLM-specific metabolites and confirmed others for compounds whose reported targets are encoded by nonessential genes. Our findings establish generalizable strategies for exploiting conditional lethality in HPLM to reveal therapeutic candidates and mechanisms of action in cancer cells.
# Described herein are the results of each viability screens against three cell lines: NOMO1 (an acute myeloid leukemia cell line); P12-Ichikawa (a T-cell acute lymphoblastic leukemia); and SEM (a B-cell ALL). Each assay was screened using 3 different cell culture media: homemade human plasma-Like medium with 10% dialyzed fetal bovine serum (HPLM+ds); RPMI1640 with 10% untreated FBS and 5mM glucose (RPMI+s); and RPMI1640 with 10% dialyzed fetal bovine serum and 5 mM glucose (RPMI+ds).
# PROTOCOL TABLE (as described by Inglese J, Shamu CE and Guy RK. 2007)
# SEQUENCE No. (e.g., 1, 2, 3, etc.); […] (e.g., Cells, Incubation, Reagent, etc.); VALUE and DESCRIPTION.
# 1; Cells; 5 uL; white, solid bottom 1536-well Greiner assay plate.
# 2; Compounds; 23 nL; Kalypsis pin tool (Wako USA) equipped with a 1536-well pin head to transfer to the assay plates.
# 3; Incubation; 48 hours; 37C incubation.
# 4; Reagent; 3 uL; CellTiter Glo (Promega).
# 5; Incubation; 5 min, room temperature
# 6; Detection; Luminescence, Viewlux PerkinElmer.
# NOTES (numbers refer to Sequence numbers above)
# 1. Briefly, 5 ul of cell reagent was dispensed using a Multidrop Combi Dispenser. The NOMO1 and SEM cells were plated at 500 cells/well and the P12-Ichikawa line at 1000 cells/well.
# 2. After seeding the cells, 23 nL of MIPE 4.1 library compounds (in DMSO) were added to each plate using a Kalypsys 1536 Pintool dispenser. Bortezomib at final concentration of […] and DMSO were added to each plate as positive and negative controls respectively. For each screen, MIPE 4.1 compounds were added over an eleven-point concentration range […] in 3-fold dilutions.
# 3. Each plate was covered with a stainless steel gasketed lid to prevent evaporation and incubated for 48 hour at 37C, 95% relative humidity, and 5% CO2.
# 4-5. Three microliter CellTilter-GloTM luminescent substrate mix (Promega) reagent was added to the assay plate and incubated at room temperature for 5 min.
# 6. The luminescence signal was measured using a ViewLux (PerkinElmer) multiplate reader with a 2 second exposure time per plate. Data for each compound were normalized as percent viability such that measurements for DMSO and the empty well controls in each plate were defined as 100% and 0%, respectively.
# Potency is read from the fitted curve at half-maximal effect.
Compound,viability,Potency
COC(=O)[C@@H](N)CCCN=C(N)N[N+](=O)[O-],102%,
CO[C@H]1CCC(O[C@H]2C[C@H]([C@]3(C)CC[C@]4(C[C@H](O)[C@@H](C)[C@@H]([C@@H](C)C=C(C)C(=O)[C@H](C)C[C@H](C)C(=O)O)O4)O3)O[C@]3(O[C@@H]([C@H]4O[C@@](O)(CO)[C@H](C)C[C@H]4C)C[C@H]3C)[C@H]2C)O[C@H]1C (stereo not given in full),,1.87 µM (active)
CCN1CCN(C(=O)Cc2ccc(Nc3ncc(F)c(Nc4ccc(C(=O)Nc5ccccc5Cl)cc4)n3)cc2)CC1,,5.9 µM (active)
C[C@@H]1[C@@H](C(=O)C[C@H]2O[C@@H]3O[C@]4(C)CC[C@@H]5[C@H](C)CC[C@@H]([C@H]2C)[C@@]35OO4)O[C@@H]2O[C@]3(C)CC[C@H]4[C@H](C)CC[C@@H]1[C@@]24OO3,,14.8 µM (active)
c1cc2c(cc1[C@H]1OC[C@H]3[C@H]1CO[C@H]3c1ccc3c(c1)OCO3)OCO2,70%,
CCc1c(C(=O)C(N)=O)c2c(OCC(=O)O)cccc2n1Cc1ccccc1,83.3%,
Cc1sc2c(c1C)C(c1ccc(Cl)cc1)=N[C@@H](CC(=O)OC(C)(C)C)c1nnc(C)n1-2,,0.235 µM (active)
N[C@@H](Cc1ccc(N(CCCl)CCCl)cc1)C(=O)O,,2.64 µM (active)
CN(C)[C@@H]1C(=O)C(C(N)=O)=C(O)[C@@]2(O)C(=O)C3=C(O)c4c(O)cccc4[C@@](C)(O)[C@H]3[C@H](O)[C@@H]12,106%,
CCOC(=O)Nc1ccc(NCc2ccc(F)cc2)cc1N,91.9%,
COc1cccc2c1[C@]13CCN(CC4CC4)[C@H](C2)[C@]1(OC)CCC(=O)C3,93.4%,
O=P1(N(CCCl)CCCl)NCCCO1 (stereo not given),,8.33 µM (active)
Cc1cccc(C)c1NC(=O)CN1CCCC1=O,85.2%,
O=c1[nH]c2ccccc2n1CCCN1CCC(n2c(=O)[nH]c3cc(Cl)ccc32)CC1,81.4%,
CCOc1ccccc1-n1c(C(C)N2CCN(C(=O)COc3ccc(Cl)cc3)CC2)nc2ccccc2c1=O (stereo not given),,0.417 µM (active)
Cc1[nH]nc2ccc(-c3cncc(OC[C@@H](N)Cc4c[nH]c5ccccc45)c3)cc12,,0.59 µM (active)
CC(=Cc1csc(C)n1)[C@@H]1C[C@H]2O[C@]2(C)CCC[C@H](C)[C@@H](O)[C@@H](C)C(=O)C(C)(C)[C@@H](O)CC(=O)O1,14.1%,
CC(=Cc1csc(C)n1)[C@@H]1C[C@H]2O[C@@H]2CCC[C@H](C)[C@@H](O)[C@@H](C)C(=O)C(C)(C)[C@@H](O)CC(=O)O1,11.1%,
C[C@]12CC[C@H](O)CC1=CC[C@H]1[C@H]3CCC(=O)[C@@]3(C)CC[C@@H]12,91.3%,
CC[C@@]1(O)C(=O)OCc2c1cc1n(c2=O)Cc2cc3ccccc3nc2-1,,0.0235 µM (active)

Compound,viability,Potency
c1ccc2c(CN3CCNCC3)cccc2c1,95.2%,
CN1C(=O)COc2c(C(=O)NC3CN4CCC3CC4)cc(Cl)cc21 (stereo not given),101%,
CCNC(=O)C[C@@H]1N=C(c2ccc(Cl)cc2)c2cc(OC)ccc2-n2c(C)nnc21,,1.05 µM (active)
C[C@]12CCC(=O)C=C1CC[C@@H]1[C@H]3CC[C@](C)(O)[C@@]3(C)CC[C@@H]12,89.4% [at 92.2 µM],
COc1cc(OC)c(OC)cc1C=O,90.9%,
COc1cc2cc(c1Cl)N(C)C(=O)C[C@H](OC(=O)C(C)C)[C@]1(C)O[C@H]1[C@H](C)[C@@H]1C[C@@](O)(NC(=O)O1)[C@H](OC)C=CC=C(C)C2,1.57%,
CCN1C[C@]2(OC(=O)c3ccccc3NC(C)=O)CC[C@H](OC)[C@@]34[C@H]5CC6[C@@H](OC)C[C@](O)(C(C[C@@H]23)[C@@H]14)[C@@]5(O)[C@@H]6OC,,6.62 µM (active)
NCC1(CC(=O)O)CCCCC1,97.8%,
CC(=O)OCC1=C(C(=O)O)N2C(=O)[C@@H](N)[C@@H]2SC1,83.3%,
Cc1ncc(OC[C@@]2(c3cccc(F)c3)C[C@H]2C(=O)Nc2ccc(F)cn2)c(C)n1,85.6%,
O=C1CC[C@@]2(O)[C@H]3Cc4ccc(O)c5c4[C@@]2(CCN3CC2CC2)[C@H]1O5,102%,
C#C[C@]1(O)C=C[C@@H]2[C@@H]3CCC4=CC(=O)CC[C@@H]4[C@H]3CC[C@@]21CC,97.7%,
CC=C(C)C(=O)O[C@H]1C(C)=C2[C@@H]3OC(=O)[C@@](C)(O)[C@@]3(O)[C@@H](OC(=O)CCC)C[C@](C)(OC(C)=O)[C@@H]2[C@@H]1OC(=O)CCCCCCC,,0.0332 µM (active)
CC(C)N[C@@H]1CCn2c(=O)[nH]c3cccc(c32)[C@@H]1O,92.9%,
Cc1cc(SCc2sc(-c3ccc(C(F)(F)F)c(F)c3)nc2C)ccc1OCC(=O)O,105%,
CCCC(C)(COC(N)=O)COC(=O)NC(C)C (stereo not given),113%,
C[C@H]([C@H](O)CCC(C)(C)O)[C@H]1CC[C@@]2(O)C3=CC(=O)[C@@H]4C[C@@H](O)[C@@H](O)C[C@]4(C)[C@@H]3CC[C@]12C,88.2%,
O=C(O)C(=O)c1cn(Cc2ccccc2)c2ccc(-c3ccc(OC(F)(F)F)cc3)cc12,94.5%,
C#CC1(O)CCC2C3CCC4=CC(=O)CCC4(C)C3CCC21C (stereo not given),111%,
CN[C@@H]1Cc2cccc3[nH]c(=O)n(c23)C1,106%,
